Tests used:
Format in all cases: functional
[1] = target: Solute carrier family 2, facilitated glucose transporter member 1 (Homo sapiens) (UniProt P11166); assay: ST_JUDE_LEISH: Cytotoxicity at 2uM final concentration against transgenic Leishmania Mexicana promastigotes LmGLUT1 that are glucose transport deficient and complemented with the human glucose transporter GLUT1. Activity is measured by DNA content using SYBR green in vitro
[2] = target: Hexose transporter 1 (Plasmodium falciparum) (UniProt O97467); assay: ST_JUDE_LEISH: Cytotoxicity at 2uM final concentration against transgenic Leishmania Mexicana promastigotes LmPfHT that are glucose transport deficient and complemented with the Plasmodium falciparum hexose transporter. Activity is measured by DNA content using SYBR green in vitro
[3] = target: Glucose transporter (Leishmania mexicana) (UniProt O61059); assay: ST_JUDE_LEISH: Cytotoxicity at 2uM final concentration against transgenic Leishmania Mexicana promastigotes LmGT2 that are glucose transport deficient and complemented with the L. Mexicana glucose transporter 2. Activity is measured by DNA content using SYBR green in vitro

Chain of Solute carrier family 2, facilitated glucose transporter member 1 (Homo sapiens) (P11166 whole entry): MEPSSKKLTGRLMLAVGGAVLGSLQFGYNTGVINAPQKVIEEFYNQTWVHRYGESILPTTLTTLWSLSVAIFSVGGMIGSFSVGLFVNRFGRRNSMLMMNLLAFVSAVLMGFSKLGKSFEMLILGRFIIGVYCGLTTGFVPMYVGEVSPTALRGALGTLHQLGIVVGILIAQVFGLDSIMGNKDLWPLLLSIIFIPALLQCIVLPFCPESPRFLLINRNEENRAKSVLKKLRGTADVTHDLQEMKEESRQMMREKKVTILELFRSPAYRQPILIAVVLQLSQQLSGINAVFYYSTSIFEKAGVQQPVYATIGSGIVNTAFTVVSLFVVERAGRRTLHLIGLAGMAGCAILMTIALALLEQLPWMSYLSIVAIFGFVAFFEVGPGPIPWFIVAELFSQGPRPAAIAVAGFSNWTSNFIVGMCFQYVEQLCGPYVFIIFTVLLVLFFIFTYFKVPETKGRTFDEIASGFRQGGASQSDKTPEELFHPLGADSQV

| Compound | inhibition [1] | inhibition [2] | inhibition [3] |
| --- | --- | --- | --- |
| O=C(c1ccc(Br)o1)N1N=C(c2cccs2)CC1c1ccc(Br)cc1 (stereo unspecified) | 5.77% | 7.79% | 3.94% |
| COc1ccc2nccc(N3CCC(O)(CCNCc4ccc5c(n4)NC(=O)CO5)CC3)c2n1 | 2.27% | 3.33% | 2.81% |
| O=C(Nc1cccc(Cl)c1Cl)N[C@H]1CCN(CCCCCNC(=O)C2CC2c2ccc(Cl)c(Cl)c2)C1 (stereo partly specified) | 5.31% | 4.52% | 1.19% |
| NC(=O)c1ccccc1OCC(=O)Nc1ccc(-c2cccc(-c3nc4cc(C(F)(F)F)ccc4[nH]3)c2)cc1 | 2.52% | -0.46% | 3.74% |
| CCCN(Cc1nnc(-c2ccco2)o1)C(=O)C1CCCN(C(=O)c2ccc(Cl)cc2)C1 (stereo unspecified) | 1.85% | 0.73% | -0.96% |
| C=C[C@]1(C)C[C@@H](OC(=O)c2n[nH]c3ccccc3c2=O)[C@]2(C)[C@H](C)CC[C@]3(CCC(=O)[C@H]32)[C@@H](C)[C@@H]1O | 5.34% | 0.28% | -0.71% |
| O=C(/C=C/c1ccc(Cl)c(Cl)c1)NCCCCCN1CCN(C(=O)Nc2ccc(C(F)(F)F)cc2)CC1 | 2% | 1.98% | 0.71% |
| N=C(N)NN=CC(=O)Nc1ccc(Cl)c(Cl)c1 | 0.13% | -1.4% | -1.96% |
| CCCn1c(Sc2ccc(C#N)c([N+](=O)[O-])c2)nnc1-c1cc(OC)cc(OC)c1 | 0.5% | 4.36% | 1.24% |
| O=C(NCC1CC1)C1CCN(C(c2ccccc2)c2cc(F)cc(F)c2)CC1 (stereo unspecified) | 3.61% | 3.92% | -1.03% |
| CC(C)(NCc1ncc[nH]1)c1nc(-c2ccc(Cl)c(O)c2)c(-c2ccncc2)[nH]1 | 2.76% | 3.34% | 3.01% |
| COc1ccc2nccc(N3CCC(SCCNCc4cc5c(cn4)OCCO5)C3)c2n1 (stereo unspecified) | 0.61% | 0.85% | -2.04% |
| O=C(Nc1cccc(N2CCC(NCCCn3ccnc3)CC2)c1)c1cccc(C(F)(F)F)c1 | 0.98% | -0.71% | 3.8% |
| Clc1ncccc1-c1nc(NCCC(c2ccccc2)c2ccccc2)no1 | 4.29% | 2.24% | 2.64% |
| CCCc1cc(Cc2cnc(N)nc2N)cc(CC)c1O | 1.7% | 0.94% | 0.25% |
| CC(C)[C@@H](C(=O)NCc1cccc(C(F)(F)F)c1)N1C(=O)CCC1C(=O)Nc1ccc([N+](=O)[O-])cc1 (stereo partly specified) | 2.24% | 1.67% | 2.73% |
| CS(=O)(=O)CCNCc1cccc(-c2cc3c(Nc4ccc(OCc5ccccc5)cc4)ncnc3cn2)c1 | 13.7% | 10.7% | 6.71% |
| Cc1ccccc1Nc1nc(NCc2ccccc2)nc2ccccc12 | 14.9% | 10.9% | 5.77% |
| N#Cc1cccc(NC(=O)c2cccc(S(=O)(=O)NC3CCN(CC4CCCCC4)C3)c2)c1 (stereo unspecified) | 0.54% | 1.11% | 3.37% |
| COc1cccc(-c2ccc(O)c(CNCCc3cccc(F)c3)c2)n1 | -0.7% | 3.14% | 2% |
| COc1cc(C)nc2ccc(NC(=O)Nc3ccc([N+](=O)[O-])cc3C)cc12 | 3.91% | 2.99% | 3.97% |
| Oc1ccccc1CNC1CCCCC1NCc1ccccc1O (stereo unspecified) | 7.77% | 9.96% | 4.48% |
| c1ccc(-c2nc(Nc3ccncc3)sc2-c2ccccc2)cc1 | 4.18% | 4.94% | 1.21% |
| Cc1cc2ncn(-c3ccnc(N4CCN(CCCN5CCCC5)CC4)n3)c2cc1C | 4.77% | 3.43% | 2.01% |

| Compound | inhibition [1] | inhibition [2] | inhibition [3] |
| --- | --- | --- | --- |
| C=CCn1ccc2c3c(N)nc(N)nc3ccc21 | 66% | 79.6% | 44.1% |
| O=C(/C=C/c1ccc(Cl)c(Cl)c1)NCCCCCN1CCC(NC(=S)Nc2ccc(Cl)c(Cl)c2)CC1 | 4.99% | 5.09% | 3.5% |
| O=C(N[C@@H](CC1CCCCC1)C(=O)NC1CCCc2ccccc21)c1ccc(O)c(-c2ccc(Cl)c(Cl)c2)c1 (stereo partly specified) | 1.23% | 0.75% | 0.12% |
| O=C(N[C@H]1CCN(CCc2ccc(O[C@H]3CCNC3)cc2)C1)c1ccc(Cl)c(Cl)c1 | 14.2% | 10.1% | 14.5% |
| Cc1cc2nc(-c3ccc(C(=O)NCc4ccc(C(C)(C)C)cc4)cc3)[nH]c2cc1C | 3.51% | 2.34% | -0.6% |
| N#CCCN1CCN(Cc2cccc(-c3ccc(-c4nc5cc(C(F)(F)F)ccc5[nH]4)cc3)c2)CC1 | 3.02% | 2.73% | 2.78% |
| CCC(C)c1ccc(Nc2nc(C)cc(N(CC)CCCN3CCCCC3)n2)cc1 (stereo unspecified) | -1.09% | 0.87% | 1.67% |
| OCC1CCN(Cc2cccc(-c3ccc(-c4nc5cc(F)ccc5[nH]4)cc3)c2)CC1 | 0% | -0.04% | 0.27% |
| Cc1cc(N2CCOCC2)nc(Nc2ccc(NC(=O)Nc3ccc(F)cc3)cc2)n1 | -0.56% | -2.91% | 1.66% |
| COc1ccc(-c2cnc(NCc3ccccc3)nc2)cc1CNC1CCN(C)CC1 | -0.17% | 1.06% | -0.94% |
| Fc1ccc2[nH]c(-c3ccc(-c4ccc(CN5CCN(c6cnccn6)CC5)cc4)s3)nc2c1 | 2.41% | 1.2% | 0.86% |
| O=C(c1ccc2ccccc2n1)N1CCCc2cc(Br)ccc21 | 8.95% | 1.96% | 0.16% |
| O=C(Nc1ccc(Cn2ncc(N3CCCNCC3)c(Cl)c2=O)cc1)Nc1cccc(Oc2ccccc2)c1 | 2.36% | 2.39% | 1.79% |
| C=CCOC(=O)N1CCC(CNCc2cccc(-c3cccc(-c4nc5cc(F)ccc5[nH]4)c3)c2)C1 (stereo unspecified) | 1.39% | 0.9% | -0.93% |
| CC(C)(C)[C@@H](Nc1ccc(C#N)c2ccccc12)C(=O)NC1(Cc2ccc(O)c(Br)c2)CCCC1 | 2.05% | 3.09% | -0.09% |
| CCC1CN2CCc3c([nH]c4ccccc34)C2CC1CC1NCCc2cc(OC)c(OC)cc21 (stereo unspecified) | 1.68% | 4.6% | 0.99% |
| COc1ccc(NC(=O)Nc2ccc(-c3cccc(-c4nc5ccccc5[nH]4)c3)cc2)cc1 | 3% | 3.12% | 2.89% |
| C=CCC(C)n1ncc2c3c(N)nc(N)nc3ccc21 (stereo unspecified) | 2.58% | -0.39% | -0.24% |
| COc1ccc2ccccc2c1CNCCCCCCNCc1c(OC)ccc2ccccc12 | 1.14% | -0.97% | -3.28% |
| COc1cc2c(cc1N(C(C)C)S(=O)(=O)c1sc3ccc(Cl)cc3c1C)CCNCC2 | 43.3% | 10.2% | 3.21% |
| CCn1c2c(c(=N)c3ccccc31)CCC2 | -0.78% | -2.72% | -1.61% |
| N#Cc1ccc(Sc2nnc(-c3ccccc3Cl)n2CC2CCCCC2)cc1[N+](=O)[O-] | 2.9% | 3.12% | 0.82% |
| CCn1cnc2c(Nc3cccc([N+](=O)[O-])c3)nc(N3CCC(N4CCCCC4)CC3)nc21 | 0.93% | 3.03% | -0.24% |
| O=S(=O)(c1ccccc1Cl)N1CCCCC(c2ccc(C(F)(F)F)cc2)=N1 | 1.24% | 2.48% | -2.05% |

| Compound | inhibition [1] | inhibition [2] | inhibition [3] |
| --- | --- | --- | --- |
| CCOC(=O)c1c(-c2ccccc2)nc2c(sc3ccccc32)c1O | 5.5% | 5.15% | 5.35% |
| COc1cc(OC)cc(-c2nn(-c3ccc([N+](=O)[O-])cc3C#N)c(=S)n2CC2CCCO2)c1 (stereo unspecified) | 2.04% | 1.07% | -7.78% |
| COC(=O)C(=O)c1c(-c2ccccc2)c(-c2ccc(OC)c(OC)c2)c2c3cc(OC)c(OC)cc3ccn12 | 13.2% | 10.2% | 8.49% |
| O=C(Nc1ccc(-c2nc3ccccc3[nH]2)cc1)c1ccc(S(=O)(=O)N2CCCCC2)cc1 | 3.08% | 4.17% | 0.68% |
| C[C@H](Cc1ccc(C[C@@H](C)NCC(O)c2cc(Cl)c(N)c(Cl)c2)cc1)NCC(O)c1cc(Cl)c(N)c(Cl)c1 (stereo partly specified) | 0.36% | 0.31% | 1.14% |
| CCSc1nc2sc3c(c2c(=O)n1-c1ccccc1)CCN(C)C3 | 0.1% | 0.76% | -0.96% |
| CC(Cc1ccc(CNC(=O)c2ccc(CC(C)NCCc3cccc(Cl)c3)cc2)cc1)NCCc1cccc(Cl)c1 (stereo unspecified) | 1.09% | 8.32% | 2.1% |
| CCOC(=O)c1ccc(NC(=O)Nc2ccc(Cn3ncc(N4CCCNCC4)c(Cl)c3=O)cc2)cc1 | 8.8% | 12.6% | 7.11% |
| O=C(c1ccc([N+](=O)[O-])o1)N1CCC(c2cn(Cc3cccc(F)c3)c3ccccc23)CC1 | 50.1% | 50.9% | 10.2% |
| Cc1ccc(CN2CCCCC(NC(=O)c3cc4ccccc4s3)C2)cc1 (stereo unspecified) | 0.16% | 0.49% | -8.68% |
| COc1ccc(-c2ccc(NC(=O)c3ccc(F)cc3)cc2)cc1CNC(C)C | 0.84% | 1.24% | 4.68% |
| CCc1cn2c3c(cc(C(=O)N[C@@H](Cc4ccccc4)[C@H](O)CNCC(C)C)cc13)N(C)S(=O)(=O)CC2 | 3.97% | 4.71% | 3.3% |
| OC[C@H]1CCCN1CC#Cc1cc2c(Nc3ccc(OCc4cccc(F)c4)c(Cl)c3)ncnc2s1 | 3.54% | 3.56% | 2.65% |
| CCCCCCN1CCCN(Cc2ccc(C(=O)Nc3ccc(C(C)C)cc3)cc2)CC1 | 5.84% | 7.26% | 4.28% |
| O=C(/C=C/c1ccc(Cl)c(Cl)c1)NCCCCCCN1CCCN(C(=O)Nc2cc(Cl)cc(Cl)c2)CC1 | 0.67% | 0.41% | -2.48% |
| N=C(N)c1cc(Br)cc(NC(=O)Nc2cc(Br)cc(C(=N)N)c2)c1 | 2.46% | 2.44% | 3.14% |
| COc1cc2nc(NCCCN3CCCCC3)nc(NCc3ccccc3)c2cc1OC | 2.96% | 4.73% | -0.35% |
| Oc1ccc(CCNc2nc(NCc3cccc(OCc4cccc(F)c4)c3)nc(N3CCNCC3)n2)cc1 | -1.28% | 0.71% | 1.08% |
| O=C(O)CCSc1ncnc2[nH]cnc12 | -2.53% | -2.15% | -2.15% |
| O=[N+]([O-])c1ccc2nccnc2c1 | 6.19% | 5.71% | 6.9% |
| Cc1[nH]c2ccc(C#N)cc2c(=O)c1Br | 2.13% | 1.62% | 1.31% |
| Cn1c(Cc2ccccc2)nnc1Sc1ccc(C#N)c([N+](=O)[O-])c1 | 3.85% | 1.84% | -3.07% |
| Cc1cc(C(=O)Nc2ccc3c(c2)CCN3C2CCN(Cc3ccc(O)cc3)C2)no1 (stereo unspecified) | 4.29% | 5.39% | 2.38% |
| CC(C)(C)c1ccc(Cn2c(=N)n(CC(=O)c3ccc(-c4ccccc4)cc3)c3ccccc32)cc1 | 0.71% | -0.1% | -0.07% |

Reference: ChEMBL document CHEMBL3433997, “St. Jude Leishmania screening dataset” (2016)
